We go through 94 compounds from PubChem BioAssay AID819 (Columbia University Molecular Screening Center, 2007).

In all, about 94,000 compounds went through this assay and about 280 (0.3%) were called active.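 Rule for the calls: active = activation above 40%, about the mean plus 3 SD, also judged a hit on visual image review; inconclusive = activation above 40% but not a hit on visual review; inactive = activation not above 40% and no visual hit.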 Many of the other results were omitted from the sample, so actives are more common in it than they were.

The experiment can be described thus: enhancers of NFkB p65 translocation in HUVEC – imaging, IL-1B stimulus, high-content imaging, primary screen (AID 819).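 Note: percent activation is computed from the nuclear over cytoplasmic p65 intensity ratio.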 The settings on record: HUVEC IL-1B NFkB p65 nuclear translocation imaging; at 2 µM; hits give high values.
Consider `CCOC(=O)c1c(NC(=O)CSc2nnc(CNc3ccc(C)cc3C)o2)sc(C)c1C`, for which the activation is 13.4% (inactive). For `COC(=O)c1ccccc1OCC(=O)N1CCN(c2ccc(Cl)cc2)CC1`, the activation is 11.5% (inactive). The figure for `Cc1ccc(OCC(=O)N/N=C/c2ccncc2)cc1` is 9.97% (inactive); for `CC12c3ccccc3C(c3ccccc31)C1C(=O)N(Cc3cccnc3)C(=O)C12` (centres undefined) it is -8.61% (inactive). As to `O=C(CN1C(=O)NC2(CCCC2)C1=O)Nc1ccc(F)c(F)c1F`, the activation was 40.4% (active).

As for `O=C(Nc1cccc(Cl)c1)Nc1nnc(-c2ccccc2)o1`, the activation is -2.48% (inactive). Consider `c1ccc(-n2ncc3c(N4CCCC4)ncnc32)cc1`, for which the activation was 12.2% (inactive).

`COc1ccc(OC)c(C(=O)c2coc3ccc(O)c(CN4CCOCC4)c23)c1`: the activation is -5.05% (inactive).

With `COc1cc(OC)cc(C(=O)NC2CCN(C(=O)N3c4ccccc4Sc4ccccc43)CC2)c1`, the activation was 1.07% (inactive).

For the compound `COc1ccc(CCNC(=S)NC(=O)/C=C/c2ccc(C)cc2)cc1OC`, the activation is -6.74% (inactive). Consider `O=[N+]([O-])c1ccc(Oc2ccc(F)cc2Br)c2ccncc12`, for which the activation is -1.85% (inactive). In the case of `Cc1[nH][nH]c(=O)c1N=Nc1ccccc1`, the activation is 19.6% (inactive). The figure for `CCOC(=O)C1=C(c2ccccc2)N=C2SCC(=O)N2C1c1ccc(O)c(OC)c1` (centres undefined) is 22.6% (inactive); for `Cc1sc(NC(=S)NC(=O)c2cccs2)nc1-c1ccc(CC(C)C)cc1` it is 17.4% (inactive).

As to `CC(C)(CCl)C(=O)Nc1ccc(Sc2ccc(F)cc2)cc1`, the activation is -5.55% (inactive). The result for `CC(=O)NS(=O)(=O)c1ccc(NC(=S)NC(=O)C(C)(C)C)cc1` reads 4.05% (inactive). With `CCN(CC)C(=O)CSC1c2ccccc2C(=O)N1c1ccccc1` (centres undefined), the activation is 16.1% (inactive). The figure for `CC(=O)c1cnn(-c2cc(Oc3ccc(F)cc3)ncn2)c1C` is 10.6% (inactive); for `COC(=O)c1cccc(-n2[nH]nnc2=S)c1` it is -3.54% (inactive); for `CCOC(=O)c1c(NC(=O)CCC(=O)NCc2ccco2)sc2c1CCCC2` it is 1.18% (inactive).

Regarding `O=c1nc2s/c(=C\c3ccco3)c(=O)n2nc1Cc1ccccc1`, the activation is 10.3% (inactive).

As for `O=C(N/N=C/C=C/c1ccccc1)C1CC1(c1ccccc1)c1ccccc1` (centres undefined), the activation was 4.51% (inactive). The figure for `S=C(NCCC1=CCCCC1)Nc1ccccc1` is -10.4% (inactive). Take `Cc1nnc(SCC(=O)NC(=O)NC2CCCC2)n1N`: the activation was -1.65% (inactive). The result for `O=c1c2c(nc3nc[nH]n13)CCC2` reads 17.9% (inactive); that for `O=C(Nc1ccc(Cl)cc1)OCc1cc(-c2ccccc2)on1`, 15.4% (inactive); that for `CN(CC#CCC(c1ccccc1)c1ccccc1)C(C)(C)C`, 6.49% (inactive). In the case of `O=C(CN1CCSCC1)N/N=C/c1ccc(F)cc1F`, the activation is 6.22% (inactive). As for `Cc1ccccc1-n1c(C)cc(/C=N/NC(=O)c2ccc(CN3CCOCC3)cc2)c1C`, the activation is 20.5% (inactive). The result for `COc1ccc(C(=O)Nc2nc(-c3ccc(OC)cc3)c(-c3ccc([N+](=O)[O-])cc3)s2)cc1` reads 1.5% (inactive); that for `Cc1nc2ccccc2c(-c2ccccc2)c1C(=O)c1ccccc1`, 9.37% (inactive). Regarding `O=C(c1ccccn1)c1ncc(C(F)(F)F)cc1Cl`, the activation was -0.58% (inactive).

Take `O=C(CCn1c(SCC(=O)c2ccccc2)nc2ccccc2c1=O)NCc1ccc(F)cc1`: the activation is 2.29% (inactive).

Regarding `CCOC(=O)C1=C(C)NC(C)=C(C(=O)OCC)C1C1=COCCO1`, the activation was 42.7% (active).

On to `ONC(=Nc1ccc(Cl)cc1)c1ccccc1Cl`, for which the activation is 16.3% (inactive).

Consider `O=C(Cc1ncc(C(F)(F)F)cc1Cl)Nc1cccc(Br)c1`, for which the activation was 13.4% (inactive).

As for `O=[N+]([O-])c1ccccc1OCCCCN1CCCCC1`, the activation was -1.68% (inactive). In the case of `CN(C)c1ccc(NC(=S)N(CCc2ccccc2)C2CC(=O)N(c3c(Cl)cccc3Cl)C2=O)cc1` (centres undefined), the activation is -17.7% (inactive). The figure for `CCn1c(SCc2ccc(C)cc2)nnc1-c1nn(-c2ccccc2)ccc1=O` is 0.15% (inactive). The result for `COc1ccc(CCN2C(=O)C3CC=C(C)CC3C2=O)cc1OC` (centres undefined) reads 4.82% (inactive); that for `O=C(CN1C(=O)NC(Cc2ccccc2)(Cc2ccccc2)C1=O)NCC1CCCCC1`, 0% (inactive); that for `Cc1cccc(C)c1NC1=NC(=S)N(c2ccc(N(C)C)cc2)C1(C)C`, -11.7% (inactive). For `CCCCOC(=O)Nc1sc2nc(C)cc(C)c2c1-n1cccc1`, the activation was -1.73% (inactive). The figure for `Cc1ccccc1/[N+]([O-])=C/c1ccncc1` is 15.8% (inactive); for `O=C(CN1CCN(c2ccc(Cl)cc2)CC1)N1CCCC1` it is -4.06% (inactive); for `Cc1ccc(CNC(=O)CCNC(=O)Cn2ccc3ccccc3c2=O)cc1` it is -10.3% (inactive). In the case of `Cc1cc(C)cc(OCC(=O)NNC(=O)c2cc3ccccc3oc2=O)c1`, the activation was -12% (inactive). The figure for `Cc1ccc2c(c1)N(CC(=O)N(Cc1ccccn1)Cc1ccco1)C(=O)C(C(C)C)O2` (centres undefined) is -18% (inactive); for `CC(Sc1nnc(Cc2ccc([N+](=O)[O-])cc2)o1)C(N)=O` (centres undefined) it is 0.99% (inactive); for `COC(=O)CNC(c1ccccc1Cl)c1cc(Br)ccc1NC(=O)CCN1CCOCC1` (centres undefined) it is 0.94% (inactive).

As for `CC(=O)c1ccc(OCCN2CCOCC2)cc1`, the activation was 29.4% (inactive). The result for `CCn1c(SC)nc(O)c(C(c2ccc(OC)c(O)c2)c2c(O)nc(SC)n(CC)c2=O)c1=O` reads 59.4% (active); that for `COC(=O)c1ccc(OCC(=O)NC(C)(C)C)cc1`, -5.58% (inactive). The figure for `CCOn1c(SC(C)C)nc2ccccc2c1=O` is -7.95% (inactive); for `O=C(CCc1ccc(S(=O)(=O)NC2CCCCC2)cc1)NCc1ccccc1` it is 1.98% (inactive); for `COc1ccc(NC(=O)CCNC(=O)Cn2ccc3ccccc3c2=O)c(OC)c1` it is 49.9% (active). Regarding `Cc1cc(C)n(-c2cc(Oc3ccccc3)ncn2)n1`, the activation is 43.8% (active). The result for `O=C(c1ccc2c(c1)OCO2)N1CCOCC1` reads -1.72% (inactive). Take `Cc1ccc(-c2cc(C(=O)Nc3nn[nH]n3)c3ccccc3n2)c(C)c1`: the activation is -7.54% (inactive).

Take `COc1ccc(C(=O)Cc2cnn(-c3ccccc3)c2)c(O)c1`: the activation was 52.4% (active).

With `CCCCCCCC(=O)NC(Nc1ccccc1OC)C(Cl)(Cl)Cl` (centres undefined), the activation was -6.09% (inactive).

On to `COc1ccc(OCC(=O)NNC(=O)c2ccc(-c3ccccc3)cc2)cc1`, for which the activation is 21.4% (inactive). For the compound `CC(C)(C)c1ccc(C(=O)NNC(=O)Cc2ccccc2)cc1`, the activation was 41.9% (active). For `CCNC(=S)NNC(=O)Cc1ccccc1`, the activation is 0.95% (inactive).

Turning to `CCOC(=O)C1=C(CN2CCc3ccccc32)NC(=O)NC1c1cc(C)ccc1C` (centres undefined), the activation was 3.45% (inactive). The figure for `Cc1nc2c(-c3ccc(F)cc3)c(C)nn2c(C)c1CCC(=O)NCc1ccco1` is -8.14% (inactive); for `Cc1cc(-c2ccccc2)n2nc(C)c(-c3ccccc3)c2n1` it is -2.27% (inactive); for `CCOc1ccccc1C(=O)NCc1ccco1` it is 8.02% (inactive). Take `O=C(Cc1ccc(S(=O)(=O)N2CCOCC2)s1)NCCC(c1ccccc1)c1ccccc1`: the activation was 7.66% (inactive). The figure for `CCCCn1c(=S)[nH]c2cc(S(=O)(=O)N3CCCCC3)ccc21` is 6.8% (inactive); for `Cc1ccc2[nH]c(=O)c(CN(CCCN(C)C)C(=O)Nc3cccc(Cl)c3)cc2c1` it is 20.3% (inactive); for `N#Cc1cc([N+](=O)[O-])ccc1Oc1cccc(/C=N/NC(=O)c2ccc(Cl)cc2)c1` it is 1.88% (inactive).

Regarding `Cc1ccc2nc(-c3ccccc3)cc(C(=O)O)c2c1`, the activation was 1.92% (inactive). The result for `O=C1c2ccccc2C(=O)c2c1cccc2N1CCN(Cc2ccccc2)CC1` reads -2.37% (inactive); that for `O=C(/C=C/c1ccccc1)N/C(=C/c1ccccc1)C(=O)Nc1ccccc1O`, -5.06% (inactive). The result for `Cc1ccnc(N2CCC(C(=O)NC3CCCCCC3)CC2)n1` reads -7.5% (inactive).

Consider `CCOC(=O)c1c(NC(=S)NC(=O)c2ccco2)sc2c1CCCC2`, for which the activation is 53.7% (active). The result for `COc1ccccc1NC(=O)c1ccc2nc(N3C(=O)CCC3=O)sc2c1` reads 11.6% (inactive); that for `CC(C)CNC(=S)NNC(=O)c1ccccc1OC(F)F`, -19% (inactive); that for `COc1cnc(SCc2ccc(Cl)c(Cl)c2)nc1Cl`, 20.1% (inactive). The figure for `NS(=O)(=O)c1ccc(Nc2nc(-c3ccccc3)cs2)cc1` is -18.6% (inactive); for `COC(=O)CNC(=O)c1ccccc1[N+](=O)[O-]` it is 2.74% (inactive).

As for `COc1ccc(-c2[nH]nc(-c3ccccc3)c2-c2nc3ccccc3[nH]2)cc1`, the activation was -1.89% (inactive).

Take `O=C(O)c1ccccc1-c1ccccc1C(=O)Nc1cccc2ccccc12`: the activation was 8.14% (inactive). The result for `O=C(c1ccc(Cl)cc1)c1cnc(Nc2ccccc2)s1` reads -1.4% (inactive); that for `CC(C)c1ccc(N2CCN(C(=O)c3ccccc3NC(=O)/C=C(\C(=O)O)c3ccccc3)CC2)cc1`, 24.1% (inactive); that for `C=CCn1c(Cn2nnc3ccccc32)nnc1SCC(=O)N/N=C/c1cc(Br)cc(OC)c1O`, -7.49% (inactive). Take `O=C(Cn1c(-c2cscn2)nc2ccccc21)Nc1ccc(Cl)cc1`: the activation was 3.1% (inactive). Consider `Cc1c(Br)cc(C(=O)N2CCCCCC2)c(C)c1C`, for which the activation was 11.9% (inactive). Turning to `CON(C)S(=O)(=O)c1ccc2c(c1)NC(=O)C1CCCN21` (centres undefined), the activation is 6.63% (inactive). Turning to `O=C(NC1CCc2ccccc21)C12CN(Cc3ccccc3)CC1C(c1cccc([N+](=O)[O-])c1)=NO2` (centres undefined), the activation is -3.33% (inactive). As to `CCN(CC)S(=O)(=O)c1ccc(N2CCOCC2)c(C(=O)O)c1`, the activation is 11.9% (inactive). Consider `CC(C)(C)Cc1nnc(NC(=O)c2cc(-c3ccccc3)nc3ccccc23)s1`, for which the activation is 41.2% (active). The result for `Cc1ccc(NC(=O)C(C)c2cccc(C(=O)c3ccccc3)c2)cc1` (centres undefined) reads -0.9% (inactive).
